Reference: PubChem BioAssay (NCATS)
Records with an inconclusive call do not appear. Calls of active or inactive are those of the source. The call rests on the fitted dose curve; in most records, active means well fitted inhibition curve with a large enough effect; inconclusive means small, poorly fitted or top-dose-only effect; inactive means flat fitted curve, though single readings scatter.

test system: HaCat; assay: Cytotoxic Profiling of Annotated Libraries Using Quantitative High-Throughput Screening (AID 1296008); details: Five cell lines viability, CellTiter-Glo ATP luminescence, 48-72 h; max response: active compounds read low; further: nearly all actives have a fitted effect of over 60% in size
How it was run: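 Cells exposed to compounds for 48 or 72 hr at 37 degrees Celsius. Viability read as ATP-coupled luminescence with CellTiter-Glo after 10 min at room temperature.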

| Compound | outcome |
| --- | --- |
| CC1CCC2C(C)(C)CC(C)(CO)C2(O)C1C(=O)O (centres undefined) | inactive |
| C=C1C[C@@]23CC[C@@H]4[C@](C)(C(=O)O)CCC[C@@]4(C)C2=CC[C@H]1C3 | inactive |
| CCOc1nc2cccc(C(=O)O)c2n1Cc1ccc(-c2ccccc2-c2noc(=O)[nH]2)cc1 | inactive |
| C/C=C(\C)C(=O)OC[C@H]1O[C@H](O[C@H]2O[C@H](CO)[C@@H](OC(=O)/C(C)=C/C)[C@H](O)[C@H]2O[C@@H]2O[C@H](CO)[C@@H](O)[C@H](O)[C@H]2O)[C@H](O[C@@H]2O[C@H](CO)[C@@H](O)[C@H](O)[C@H]2O)[C@@H](O)[C@@H]1O | inactive |
| CCNC(=O)CCC/C=C\C[C@@H]1[C@@H](/C=C/C(O)CCc2ccccc2)[C@@H](O)C[C@@H]1O (some centres undefined) | inactive |
| C=C(C)C(=O)O[C@H]1C[C@@](C)(OC(C)=O)[C@@]2(O)CC[C@@](C)(O)[C@H](OC(C)=O)[C@@]23OC(=O)C(COC)=C13 | inactive |
| CC(=O)O[C@@H]1[C@H]2[C@@H](OC(=O)c3ccccc3)[C@@H](C)C[C@]2(O)[C@H](OC(C)=O)[C@@]2(C)[C@@H]3CC(C)(C)C(=O)[C@]3(OC(C)=O)C[C@@]12C | inactive |
| C=CC(C)(CC/C=C(\C)CC/C=C(\C)CC(O)/C=C(\C)C(=O)O)O[C@@H]1O[C@H](CO)[C@@H](O)[C@H](O)[C@H]1O[C@@H]1O[C@H](CO)[C@@H](O)[C@H](O)[C@H]1O (some centres undefined) | inactive |
| C/C=C(\C)C(=O)O[C@@H](C)[C@H]1CC[C@]2(O)C3CCC4C[C@@H](OC5CC(OC)C(OC6CC(OC)C(OC7CC(OC)C(OC8OC(C)C(OC9OC(CO)C(O)C(O)C9O)C(OC)C8O)C(C)O7)C(C)O6)C(C)O5)CC[C@]4(C)C3[C@H](O)[C@@H](O)[C@]12C (some centres undefined) | inactive |
| CC1(C)CC(=O)N(CCCCN2CCN(c3ncccn3)CC2)C(=O)C1 | inactive |
| C[C@@H]1CC[C@]2(C(=O)O)CC[C@]3(C)C(=CCC4[C@]5(C)C(CC[C@]43C)C(C)(C)[C@@H](O)[C@H](O)[C@@H]5O)C2[C@]1(C)O (some centres undefined) | inactive |
| O=C(COc1ccc(Cl)cc1)NC1CCC(NC(=O)COc2ccc(Cl)cc2)CC1 (centres undefined) | inactive |
| O=C(O)CCc1cccc(O[C@@H]2O[C@H](CO)[C@@H](O)[C@H](O)[C@H]2O)c1O | inactive |
| OC[C@H]1O[C@@H](OC(CCCCc2ccc(O)cc2)CCc2ccc(O)cc2)[C@H](O[C@@H]2OC[C@](O)(CO)[C@H]2O)[C@@H](O)[C@@H]1O (some centres undefined) | inactive |
| COc1cc2c(cc1OC)CN(C(=O)[C@@H](NCc1ccncc1)C(C)(C)C)CC2 | inactive |
| COc1ccc(/C=C/C(=O)O[C@@H]2[C@@H](O)[C@H](C)O[C@@H](OC3C4C=COC(O[C@@H]5O[C@H](CO)[C@@H](O)[C@H](O)[C@H]5O)C4C4(CO)OC34)[C@@H]2O)cc1OC (some centres undefined) | inactive |
| CC(=O)OCC1=C[C@H](O)[C@@H]2C(C(=O)O)=CO[C@@H](O[C@@H]3O[C@H](CO)[C@@H](O)[C@H](O)[C@H]3O)[C@H]12 | inactive |

| Compound | outcome |
| --- | --- |
| COC(=O)[C@@]1(O)C=CC[C@@H]2[C@@]3(C)C[C@@H](c4ccoc4)OC(=O)[C@H]3CC[C@]21C | inactive |
| O=C(NCC(=O)N1CC[C@H](NC2CCC(O)(c3ccc(-c4ncccn4)cn3)CC2)C1)c1cccc(C(F)(F)F)c1 (some centres undefined) | inactive |
| CC1=CC(=O)C2C(C)(C)CCCC2(C)C12CCC1(COC(=O)C1)O2 (centres undefined) | inactive |
| CC(C)(O)C1CCC2(C)C3C(O)C4C(C13)C42CO (centres undefined) | inactive |
| C[C@@H]1CC[C@]2(C)C(C[C@@H](O)[C@H](O)[C@]23CO3)[C@@]1(C)CCc1ccoc1 (some centres undefined) | inactive |
| O=C(O)C[C@H]1CCC(=O)[C@@H]1C/C=C\CCOC1OC(CO)C(O)C(O)C1O (some centres undefined) | inactive |
| C=CCc1ccc(O[C@@H]2O[C@H](CO)[C@@H](O)[C@H](O)[C@H]2O)c(OC)c1 | inactive |
| CC1OC(OC2C(O)C(C(=O)O)OC(OC3CCC4(C)C(CCC5(C)C4C=CC4=C6CC(C)(C)CC(O)C6(C)CCC45C)C3(C)C)C2OC2OCC(O)C(O)C2O)C(O)C(O)C1O (centres undefined) | inactive |
| C[C@H]1[C@H](C)CC[C@]2(C(=O)O)CC[C@]3(C)C(=CC[C@@H]4[C@@]5(C)C[C@@H](O)[C@H](O)[C@@](C)(CO)[C@@H]5CC[C@]43C)[C@H]12 | inactive |
| CC(C)C1=CC2=CCC3[C@](C)(CCC[C@@]3(C)C(=O)O)C2CC1O (some centres undefined) | inactive |
| C[C@@H]1O[C@@H](O[C@H]2[C@H](O)[C@@H](C(=O)O)O[C@@H](O[C@H]3CC[C@@]4(C)C(CC[C@]5(C)C4CC=C4C6CC(C)(C)CC[C@]6(C(=O)O)CC[C@]45C)C3(C)C)[C@@H]2O[C@@H]2O[C@H](CO)[C@@H](O)[C@H](O)[C@H]2O)[C@H](O)[C@H](O)[C@H]1O (some centres undefined) | inactive |
| O=S(=O)(NC1CCNCC1)c1cc(S(=O)(=O)c2ccccc2)ccc1C(F)(F)F | inactive |
| CC(=O)O[C@H]1[C@H](C)[C@@H](O)[C@H]2[C@@H]1C=C(C(=O)O)[C@H]1C[C@@H]3[C@H]([C@H]21)[C@H]1C(=O)O[C@@H]2CC[C@@]3(C)O[C@]1(O)[C@@H]2C | inactive |
| C/C=C(\C)C(=O)O[C@H]1[C@H](O)[C@]2(COC(C)=O)[C@H](O)C[C@]3(C)C(=CCC4[C@@]5(C)CC[C@H](O[C@@H]6O[C@H](C(=O)O)[C@@H](O[C@@H]7O[C@H](CO)[C@@H](O)[C@H](O)[C@H]7O)[C@H](O)[C@H]6O[C@@H]6O[C@H](CO)[C@@H](O)[C@H](O)[C@H]6O)[C@](C)(CO)C5CC[C@]43C)[C@@H]2CC1(C)C (some centres undefined) | inactive |
| COc1cc(C2Oc3c(OC)cc(CCCO[C@@H]4O[C@H](CO)[C@@H](O)[C@H](O)[C@H]4O)cc3C2CO)ccc1O (some centres undefined) | inactive |
| CC1=C(C)C(=O)OC(C(C)C2C(O)CC3C4C5OC5C5(O)CC(OC6OC(CO)C(O)C(O)C6O)CC(O)C5(C)C4CCC32C)C1 (centres undefined) | inactive |
| CC(C)c1cc2c(c(O)c1O[C@@H]1O[C@H](CO)[C@@H](O)[C@H](O)[C@H]1O)CC1(O)CCC(O)C(C)(C)C1CC2 (some centres undefined) | inactive |
